High-throughput results (PubChem BioAssay)
HSF1 inh: HSF1 inhibitors in luciferase reporter cells, primary screen, cell-based, NIH3T3, luminescence. 0.77% of 300,000 active. AID 2098, 2009. NIH3T3-HGL HSE-luciferase, MG132-induced, luminescence 8 h; stronger effect = lower value. activity change, negative = inhibition, % at 7.5 µM (by protocol);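 active = more than half of replicate wells show activity change below -50%, luminescence cut by over half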;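 also: luciferase reports HSF-1 transcriptional activity via heat shock element; 0% = median of DMSO wells and -100% = zero luminescence signal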
esBAF inh: Bmi1 luciferase reporter increase in mESCs, primary screen, esBAF inhibitor project, mouse ES cells, Bmi1 luciferase knock-in, single point. 24 h; 100% = twice the neutral-well signal. reporter increase, % at 12.5 µM. 2% of 350,000 active. AID 602393, 2012; in the data active = activation above about 40%;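 also: 0% = median of the plate's neutral control wells and 100% = double that signal; a rise in the Bmi1 reporter signal indicates esBAF inhibition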
HSF1 activator: HSF-1 activators, primary screen, NIH3T3-HGL cells, MG132 stress, luminescence, single point; NIH3T3-HGL HSF-1 luciferase reporter, 8 h; 100% = twice DMSO control signal; 1.7% of 300,000 active; activation, % at 9 µM;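 active = mean replicate activation of at least 50% with a set share of replicates each reaching 50%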;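 also: 0% = median of the neutral control wells and 100% = twice that signal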
Vif imaging: HIV Vif self-association inhibitors, primary screen, imaging, HEK293T, single point. HEK293T cells, Vif self-association by quenched fluorescence, 24 h. inhibition, % at 7.49 µM. 0.35% of 340,000 active; in the data active = inhibition above about 50%, passing the limit was not always enough
Starred values were filed as active, the others as inactive. Compounds with a hit are over-represented: about 3.4% of the library has one in this group of screens.

COc1ccc(C2=Nc3ccccc3OC2)cc1 was read as HSF1 inh 16.5, esBAF inh 64.1* and HSF1 activator 35.1.
Screening CC(=O)Nc1ccc(Sc2ccc([N+](=O)[O-])o2)cc1 returned esBAF inh -66.6 and Vif imaging 116.4*.
`COC(=O)c1sc(-c2ccc(Cl)cc2)cc1NC(=O)COCC(=O)O` gave HSF1 inh -1.0, HSF1 activator 0.1 and Vif imaging -3.3.
O=C(Nc1ccc(F)cc1)N[C@H]1C=C[C@H](CC(=O)N2CCOCC2)O[C@H]1CO was read as esBAF inh -6.6.
For CC1CCCCN1CCCNC(=O)c1ccc(Br)cc1 (centres undefined) the results were HSF1 inh -4.1, esBAF inh -9.4, HSF1 activator -20.2 and Vif imaging 3.0.
Screening CCc1nnc(NC(=O)c2sc3nc4cc(C)ccc4cc3c2N)s1 returned HSF1 inh -0.1, esBAF inh 49.1*, HSF1 activator 2.8 and Vif imaging 169.7*.
COc1ccccc1C(O)(C(=O)N(NC(C)=O)c1ccccc1)c1ccccc1OC was read as HSF1 inh -62.5*, esBAF inh -0.4, HSF1 activator -71.5 and Vif imaging -1.9.
`O=C(CCN1C(=O)c2cccc3cccc(c23)C1=O)N1CCOCC1` gave HSF1 inh 14.5, esBAF inh 52.8*, HSF1 activator 28.1 and Vif imaging 3.6.
Screening O=C(Nc1nnc(-c2ccccc2)s1)c1ccccc1O returned HSF1 inh 8.8, esBAF inh 67.4*, HSF1 activator 23.9 and Vif imaging -4.4.
Screening O=C(NCCO)c1ccc2c3n(nc2c1)-c1ccccc1CO3 returned HSF1 inh 14.9, esBAF inh 1.8, HSF1 activator 27.6 and Vif imaging 3.1.
For CCCN(CCC)C(=S)NC1CC2C=CC1C2 (centres undefined) the results were HSF1 inh 30.4, HSF1 activator 51.9* and Vif imaging -7.0.
For CCN1CCN(c2cc(C)c3cc(NC(=S)N4CC(C)CC(C)C4)ccc3n2)CC1 (centres undefined) the results were HSF1 inh -47.2, esBAF inh -0.7 and HSF1 activator -46.9.
CN(c1cccc(NC(=O)Nc2cccc(Cl)c2)c1)S(C)(=O)=O was read as HSF1 inh 35.8, esBAF inh 54.5*, HSF1 activator 66.4* and Vif imaging 0.2.
COc1ncccc1-c1nnn(-c2ccc(C)cc2)n1 was read as HSF1 inh 26.7, esBAF inh inconclusive, HSF1 activator 18.8 and Vif imaging -3.4.
Screening Cc1cc(C(=O)COC(=O)c2cccnc2Cl)c(C)n1CC1CCCO1 (centres undefined) returned HSF1 inh -76.9*, HSF1 activator -81.5 and Vif imaging 0.8.
`COc1ccc(-c2noc(Cc3ccccc3OC)n2)cc1` gave HSF1 inh 8.2, esBAF inh inconclusive, HSF1 activator 31.3 and Vif imaging 0.4.
`COc1ccc(N2CCN(C(=O)[C@H](Cc3c[nH]c4ccccc34)NC(C)=O)CC2)cc1` gave HSF1 inh 28.6, HSF1 activator 61.8* and Vif imaging -8.1.
For C[C@@H]1CN([C@@H](C)CO)C(=O)c2cccc(NS(=O)(=O)c3ccccc3)c2O[C@@H]1CN(C)C the results were esBAF inh -3.1.
`O=C(C[C@@H]1CC[C@@H]2[C@H](COC[C@H](O)CN2C(=O)Nc2ccc(C(F)(F)F)cc2)O1)NCCc1ccncc1` gave esBAF inh -2.5.
Screening Clc1c(CSc2nc3ccccc3o2)nc2sccn12 returned HSF1 inh 77.7, esBAF inh -28.1, HSF1 activator 102.9* and Vif imaging -5.6.
`Cc1cc(Cl)n2c(nc3cc(F)c(F)cc32)c1C#N` gave HSF1 inh 110.0, HSF1 activator 178.8* and Vif imaging 77.3*.
`Cc1ccc(Cn2cc(-c3ccccc3)nn2)cc1` gave HSF1 inh 15.6, esBAF inh 57.0*, HSF1 activator 32.8 and Vif imaging -12.5.
Screening CC(=O)Nc1ccc(NC(=O)COC(=O)[C@@H](NC(=O)c2ccc(F)cc2)C(C)C)cc1 returned HSF1 inh 17.0, HSF1 activator 62.0* and Vif imaging -2.5.
For c1ccc(Cc2nnc(-c3ccccc3)o2)cc1 the results were HSF1 inh 20.5, esBAF inh 49.4*, HSF1 activator 29.4 and Vif imaging -2.9.
For Cc1ccn(CC(=O)N2CCCC(N3CCN(c4ccc(F)cc4)CC3)C2)n1 (centres undefined) the results were HSF1 inh 19.0, esBAF inh 7.0, HSF1 activator 66.8* and Vif imaging 0.2.
O=C(NCC[C@@H]1CC[C@H](NS(=O)(=O)c2ccc(F)cc2)[C@@H](CO)O1)c1ccc2c(c1)OCO2 was read as esBAF inh -3.5.
`O=C(/C=C/c1ccc(O)c(O)c1)c1ccccc1O` gave HSF1 inh 76.5, HSF1 activator 92.3* and Vif imaging -3.7.
Screening N#Cc1cc(O)c(-n2nnc3ccccc32)cc1C#N returned HSF1 inh 2.5, esBAF inh 7.5 and HSF1 activator -3.7.
For Cc1ccc(O)c(N=Cc2cccs2)c1 the results were HSF1 inh -1.2, HSF1 activator 16.0 and Vif imaging -4.1.
For CC1(C)Cc2c(C#N)c(N3CCCC3)nc(-c3ccco3)c2CO1 the results were HSF1 inh 57.1, esBAF inh 3.9, HSF1 activator 110.6* and Vif imaging 7.0.
For Brc1ccc(-c2nnc(Cc3ccccc3)o2)cc1 the results were HSF1 inh 33.9, HSF1 activator 56.4* and Vif imaging 2.6.
`Cc1oc2c(c1C(=O)NCc1cccnc1)C(=O)c1ccccc1C2=O` gave HSF1 inh -95.0* and HSF1 activator -94.4.
Screening CCNc1nc(-c2ccc(Cl)cc2)cs1 returned HSF1 inh 24.4, esBAF inh 89.7*, HSF1 activator -0.1 and Vif imaging -1.4.
For CCCNC(=O)N1C[C@H](C)[C@H](OC)CN(C)C(=O)c2cc(NS(C)(=O)=O)ccc2OC[C@@H]1C the results were esBAF inh 2.6.
Screening Cc1cc(C(=O)Nc2ccc(Cl)cc2)c(C)n1-c1ccccc1 returned HSF1 inh -90.3*, HSF1 activator -91.8 and Vif imaging -5.8.
Cc1cc(C)cc(-n2c3nc4ccccc4nc3c3c(=O)n(Cc4ccco4)cnc32)c1 was read as HSF1 inh 85.3, esBAF inh -0.3, HSF1 activator 119.2* and Vif imaging 3.1.
For COCCNc1nc2cc(-c3cccc(C(F)(F)F)c3)sc2c(=O)n1C the results were esBAF inh -11.0 and Vif imaging -2.8.
C[C@H](CO)N1C[C@H](C)[C@@H](CN(C)Cc2ccc(Oc3ccccc3)cc2)Oc2ccc(NS(=O)(=O)c3cn(C)cn3)cc2C1=O was read as esBAF inh 1.8.
For COc1cc(C(=O)NCc2cccc(Cl)c2)ccc1OCC(=O)N1CCOCC1 the results were HSF1 inh 3.4, HSF1 activator 5.3 and Vif imaging -0.9.
